Source: PubChem BioAssay (NCI)
Compounds without any hit were thinned out: in the full panel of roughly 83,000, 20% have a hit.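 The test compound was applied at a single concentration to cells in 96-well plates for 48 hours, and percent growth was recorded.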 Active and inactive are the calls of the source.

Tested on: SW-620 colon
Assay: NCI-60 one-dose screen, 48 h (100 = growth as untreated, 0 = no growth, -100 = all killed)
Conditions: 10 µM unless noted
Method: Growth inhibition of the SW-620 human tumor cell line is measured as a screen for anti-cancer activity. Cells are grown in 96 well plates and exposed to the test compound for 48 hours. Compounds are tested at a single concentration, which is 10^-5 M for most compounds. The reported endpoint is percent growth (GI% or GIPRCNT), where numbers from 0 - 100% represent growth inhibition, and numbers from -100% - 0 represent cell death. For example, a value of 40 represents 60% growth inhibition. A value of 0 means no net growth occurred over the course of the experiment. A value of -40 indicates 40% of cells at the beginning of the experiment died by the end of the experiment. A value of -100 means all cells are dead at the end of the experiment.
NCI-60 Human Tumor Cell Lines Screen was performed using the standard one-dose NCI protocol, which is described in more detail at https://dtp.cancer.gov/discovery_development/nci-60/default.htm.
Compounds with GIPRCNT values below 10 were considered active. Activity score was based on GIPRCNT using the following formula: […]
Score is 0 for GIPRCNT values of 100 or above, 50 for GIPRCNT values of 0, and 100 for GIPRCNT values of -100.

Question: `Cc1cc(N(CCNc2ccnc3cc(Cl)ccc23)Cc2ccco2)nc(Cl)n1` was tested. Which growth did it give?
Answer: The growth was -35.6% (active).

Question: For `N=C(N)c1ccc(S(N)(=O)=O)cc1`, which growth is on record?
Answer: The growth was 105% (inactive).

Question: For `Cc1cc(N(CCCNc2ccnc3cc(Cl)ccc23)Cc2ccco2)nc(N2CCOCC2)n1`, which growth is on record?
Answer: The growth was 63.3% (inactive).

Question: For `c1ccc(-c2nc(Nc3ccc(-c4nc5ccccc5[nH]4)cc3)nc(N3CCOCC3)n2)cc1`, which growth is on record?
Answer: Its growth is -82.9% (active).

Question: `COC(=O)[C@@H]1[C@H]2C[C@H]3c4[nH]c5cc(OC)ccc5c4CCN3C[C@@H]2C[C@H](OC(=O)/C=C/c2ccnc(OC)c2)[C@H]1OC` was tested. Which growth did it give?
Answer: Its growth is 98.3% (inactive).

Question: Which growth does the source give for `Cn1cc(-c2csc(-c3cn(C(=O)OC(C)(C)C)c4ccccc34)n2)c2cccnc21` here?
Answer: Its growth is 36.1% (inactive).

Question: How did the growth turn out when `Cn1cc(-c2csc(-c3cn(CCNC(=O)OC(C)(C)C)c4ccc(F)cc34)n2)c2cccnc21` was run?
Answer: Its growth is 88.4% (inactive).

Question: Which growth does the source give for `CN1CCN(c2nc(-c3cccc4ccccc34)nc3sc4c(c23)CCCCCC4)CC1` here?
Answer: Its growth is 83.8% (inactive).

Question: `Cn1cc(-c2csc(-c3cn(C(=O)OC(C)(C)C)c4ccc(Br)cc34)n2)c2cccnc21` was tested. Which growth did it give?
Answer: The growth was 90.4% (inactive).

Question: Which growth does the source give for `COc1ccc(/C=C2\N=C(c3ccccc3)N(c3cc(OC)c(OC)cc3C(=O)N3N=C(C)CC3=O)C2=O)cc1` here?
Answer: Its growth is 108% (inactive).

Question: `Fc1ccc2c(c1)c(-c1nc(-c3c[nH]c4ncccc34)cs1)cn2CCCN1CCCCC1` was tested. Which growth did it give?
Answer: Its growth is -34.9% (active).

Question: Which growth does the source give for `C[C@H]1[C@H]2C3=CC[C@@H]4[C@@]5(C)C/C(=C/c6ccco6)C(=O)C(C)(C)[C@@H]5CC[C@@]4(C)[C@]3(C)CC[C@@]2(C(=O)N2CCOCC2)CC[C@@H]1C` here?
Answer: The growth was 25.3% (inactive).

Question: For `Nc1c2c(nc3ccc(Cl)cc13)CC(c1ccc(O)cc1)CC2=O` (stereo not given), which growth is on record?
Answer: The growth was 33.8% (inactive).

Question: Which growth does the source give for `CN1CCN(CC#CCn2c3c(c4ccccc42)C[C@]2(C)[C@H]4CC[C@@H]5[C@H]6[C@H]7OC(=O)[C@@]6(CCC7(C)C)CC[C@@]5(C)[C@]4(C)CC[C@H]2C3(C)C)CC1` here?
Answer: The growth was 91.2% (inactive).

Question: `N#Cc1cnc2cc(OC[C@@H](O)CO)c(NC(=O)CC3CSSC3)cc2c1Nc1ccc(OCc2cccc(F)c2)c(Cl)c1` was tested. Which growth did it give?
Answer: Its growth is -74.8% (active).

Question: With `Oc1cccc2ccc(N/N=C/c3cc(CN4CCCCC4)c(O)c4ncccc34)nc12` as the compound, how does the growth read?
Answer: Its growth is 16% (inactive).

Question: Which growth does the source give for `COc1cc2[nH]c(C(=O)c3cc(OC)c(OC)c(OC)c3)c(N)c2cc1C#CC1CC1` here?
Answer: The growth was 22.5% (inactive).

Question: With `O=C1CCC/C=C\C[C@H]2C=C(Cl)C(=O)/C2=C/C[C@H](CCCCC(F)(F)F)OC(=O)CCC/C=C\C[C@H]2C=C(Cl)C(=O)/C2=C/C[C@H](CCCCC(F)(F)F)O1` as the compound, how does the growth read?
Answer: The growth was -30.8% [7.5 µM] (active).

Question: For `Cc1nnc2nc(N)[nH]n2c1=O`, which growth is on record?
Answer: The growth was 107% (inactive).

Question: Which growth does the source give for `Nc1c(C(=O)Nc2cccc(Br)c2)sc2nc3c(cc12)C(=O)CCC3` here?
Answer: The growth was 25% (inactive).

Question: `COc1cc2nc(Cl)nc(Nc3cccc(C(=O)/C=C/c4ccc(F)cc4)c3)c2cc1OC` was tested. Which growth did it give?
Answer: The growth was 2.24% (active).

Question: How did the growth turn out when `Cc1cccc(C)c1NCc1nc(-c2ccccc2)n[nH]1` was run?
Answer: Its growth is 109% (inactive).

Question: `C=C1C(=O)O[C@H]2[C@H]1CC/C(COC(=O)NCCc1c[nH]c3ccccc13)=C\CC[C@@]1(C)O[C@@H]21` was tested. Which growth did it give?
Answer: The growth was -33.2% (active).

Question: Which growth does the source give for `COc1ccc2c(c1)C(Br)=C(CCO)C2c1ccccc1` (stereo not given) here?
Answer: Its growth is 73.2% (inactive).

Question: `COc1cc(/C=C/c2cc(/C=C/c3ccc(O)c(OC)c3)n(-c3ccc(Cl)cc3)c(=O)n2)ccc1O` was tested. Which growth did it give?
Answer: The growth was 85.6% (inactive).

Question: Which growth does the source give for `Cn1c(/C(C#N)=C/c2ccc3ccccc3c2)cc2ccccc21` here?
Answer: The growth was 26.4% (inactive).

Question: `Nc1nc2c3ccncc3cc(-c3cccc(Cl)c3)c2c2cnccc12` was tested. Which growth did it give?
Answer: Its growth is 36.5% (inactive).

Question: With `COc1cccc(-c2nn(-c3ccccc3)cc2-c2ccnc(NCCCNS(=O)(=O)c3ccc(C(F)(F)F)cc3)c2)c1` as the compound, how does the growth read?
Answer: The growth was 47.7% (inactive).

Question: How did the growth turn out when `CCCCCC1CCCCN1C(=O)OCC` (stereo not given) was run?
Answer: The growth was 105% (inactive).

Question: For `COC(c1ccccc1)(c1ccccc1)c1ccccc1`, which growth is on record?
Answer: Its growth is 99.1% (inactive).

Question: Which growth does the source give for `C=COCCCCCCCCCCCCCCCCCC` here?
Answer: Its growth is 104% (inactive).

Question: Which growth does the source give for `Cn1cc(-c2csc(-c3cn(CCNC(=O)OC(C)(C)C)c4ccccc34)n2)c2cccnc21` here?
Answer: The growth was 92.4% (inactive).

Question: With `COc1cc2c(cc1-c1c(C)noc1C)ncc1nc(C3CCCCC3)n([C@@H](C)COC(F)F)c12` as the compound, how does the growth read?
Answer: The growth was 59.2% (inactive).

Question: With `O=C(NC(Cc1cn(Cc2ccccc2)cn1)C(=O)O)OCC1c2ccccc2-c2ccccc21` (stereo not given) as the compound, how does the growth read?
Answer: Its growth is 104% (inactive).

Question: `Cc1nn(-c2ccc(Br)cc2)c2nc3[nH]c(=O)[nH]c(=O)c3nc12` was tested. Which growth did it give?
Answer: Its growth is 103% (inactive).

Question: For `O=C(/C=C/c1cccc(O)c1)c1ccccc1O`, which growth is on record?
Answer: The growth was 86.3% (inactive).

Question: Which growth does the source give for `Fc1ccc2[nH]cc(-c3nc(-c4c[nH]c5ncccc45)cs3)c2c1` here?
Answer: The growth was 47.2% (inactive).

Question: `COc1cnc2c(c1)C(=O)c1c-2n(CCCN2CCN(CCO)CC2)c(=O)c2cc([N+](=O)[O-])ccc12` was tested. Which growth did it give?
Answer: The growth was -48.8% (active).

Question: How did the growth turn out when `COc1ccc2c3c(c4ccccc4cc13)C(=O)N(CCN(C)CCN)C2=O` was run?
Answer: The growth was -66.5% (active).

Question: How did the growth turn out when `O=C(N/N=C/c1ccccc1SSc1ccccc1/C=N/NC(=O)c1ccccc1)c1ccccc1` was run?
Answer: The growth was 41.6% (inactive).
